Data taken from PubChem BioAssay (NCATS).
Results filed as inconclusive are left out. A call without a number means that no potency is given here. Active and inactive are the calls of the source. Calls follow the shape of the dose curve; as a rule, active = well fitted curve in the direction sought with a large enough effect; inconclusive = small, poorly fitted or top-dose-only effect, or another doubt; inactive = no such curve, though single readings can be large; an effect the other way counts as inactive or inconclusive.

Legend:
[1] = target: Aldehyde dehydrogenase, mitochondrial (Homo sapiens) (UniProt P05091); assay: qHTS for Inhibitors of the Aldehyde Dehydrogenase Family (ALDH2) Primary screen (AID 2061308); also: nearly all actives have a fitted effect of over 55% in size
[2] = target: Retinaldehyde dehydrogenase 3 (Homo sapiens) (UniProt P47895); assay: qHTS for Inhibitors of the Aldehyde Dehydrogenase Family (ALDH1A3) Primary screen (AID 2061315)

| SMILES | Potency [1] | Potency [2] |
| --- | --- | --- |
| Cc1ccnc(NC(=S)Nc2cccc([S+](=O)([O-])Nc3ccccc3F)c2)c1 | inactive | inactive |
| CC(C)c1ccccc1-c1ncc(F)c(NCc2ccc(-n3ccnn3)cc2)n1 | inactive | inactive |
| CNc1oc(-c2cccc3ccccc23)nc1C(=O)OC | inactive | inactive |
| COc1cccc(CNc2ccc(S(=O)(=O)Nc3ccc(-c4ccccc4)cc3)cc2)c1O | inactive | inactive |
| Cc1ccc(N2CCC(CNc3nc(-c4ccccc4C(C)C)ncc3C)CC2)cn1 | inactive | inactive |
| COc1cc(NC(=O)C(OC(=O)CNC(=O)c2ccccc2)c2ccccc2)cc(C(F)(F)F)c1 (stereo unspecified) | inactive | inactive |
| O=S(=O)(c1ccc2c(c1)OCCO2)N1CCN(S(=O)(=O)c2ccccc2Cl)CC1 | inactive | inactive |
| Nc1ccc2c(c1)C(=O)NS2(=O)=O | inactive | inactive |
| c1ccc(C2Nc3cccc4cccc(c34)N2)cc1 | inactive | inactive |
| O=C(Nc1nc(-c2ccccc2)cs1)c1ccncc1NS(=O)(=O)c1ccc(-c2ccccc2)cc1 | inactive | inactive |
| Cc1nnc(-c2cnn(C)c2N)n1CCCc1ccccc1 | inactive | inactive |
| Cc1nc(-c2ccccc2C(C)C)nc(NCc2ccc(-c3cccnc3)cc2)c1C | inactive | inactive |
| COC(=O)c1ccccc1NC(=O)c1ccc(F)cc1 | inactive | inactive |
| COc1cccc(CC(=O)Nc2nc(-c3ccc4c(c3)CCN4C(=O)c3ccccc3C)c(C)s2)c1 | inactive | inactive |
| COc1ccc(OC2=NS(=O)(=O)c3ccccc32)cc1 | inactive | inactive |
| O=C(Nc1nc(-c2ccccc2)cs1)c1ccccc1S(=O)(=O)Nc1nccs1 | inactive | inactive |
| O=C1CCc2cc(S(=O)(=O)Nc3ccccc3F)ccc2N1 | inactive | inactive |

| SMILES | Potency [1] | Potency [2] |
| --- | --- | --- |
| C=C1C(=O)OC2/C=C(/C)C3=CC(=O)C(C)(CC(OC(=O)/C(C)=C/COC(C)=O)C12)O3 (stereo unspecified) | inactive | inactive |
| COc1ccc(C2=Nn3c(nnc3-c3ccccc3F)SC2)cc1OC1CCCC1 | inactive | inactive |
| Cc1cc(N[S+](=O)([O-])c2ccc(NC(=O)Cc3ccc(Cl)c([N+](=O)[O-])c3)cc2)no1 | inactive | inactive |
| Cc1cccc([S+](=O)([O-])NC2CCN(C#N)CC2)c1 | inactive | inactive |
| COc1cccc(NS(=O)(=O)c2ccc(C)cc2)c1C(=O)Nc1nc(-c2ccccc2)cs1 | inactive | inactive |
| Cc1cc(C)nc(NC(=S)N2CCN(c3cccc(Cl)c3Cl)CC2)c1 | inactive | inactive |
| Cc1ccc(OCCn2c(CCNC(=O)c3cccc(NC(=O)OC(C)(C)C)c3)nc3ccccc32)cc1 | inactive | inactive |
| O=C(Nc1ccccc1)Nc1nnc(-c2ccncc2)s1 | inactive | inactive |
| CCOc1ccc(C(=O)Nc2ccc(-c3nc4ccccc4o3)cc2)cc1[N+](=O)[O-] | inactive | inactive |
| Cc1ccc(NC(=O)CN2C(=O)N/C(=C\c3cccn3-c3ccc(C(=O)NC#N)cc3)C2=O)cc1 | inactive | inactive |
| Cc1ccc2nsnc2c1S(=O)(=O)Nc1cccc2cccnc12 | inactive | inactive |
| Cc1cc(C)nc(NC(=S)N2CCN(c3ccc(Cl)cc3[N+](=O)[O-])CC2)c1 | inactive | inactive |
| Cc1cccc(-n2cnc3cc(C(=O)NC4CCCCC4)ccc32)c1 | inactive | inactive |
| COc1cc(-c2ccc3ncnc(NCC4CCCO4)c3c2)cc(OC)c1OC (stereo unspecified) | inactive | inactive |
| C[n+]1cc(C(O)(c2ccccc2)c2ccccc2)n2ccccc21 | inactive | inactive |
| CC(C)(C)N[S+](=O)([O-])c1cccc(-c2nnc(SCc3ccc(C(=O)O)cc3)n2-c2ccc(F)cc2)c1 | inactive | inactive |
